Assay results taken from PubChem BioAssay (Tox21).
Results filed as inconclusive are left out. A number with no mark means an inactive call. Calls of active or inactive are those of the source. Unless noted, calls follow the shape of the full dose curve.

system: not listed separately; assay: qHTS assay to identify small molecule antagonists of the farnesoid-X-receptor (FXR) signaling pathway - cell viability counter screen (AID 743221; active = well fitted cell-killing curve with a large enough effect in the repeat runs, not every such curve was filed as active; also: nearly all actives have a fitted effect of over 50% in size); conditions: FXR-bla HEK293T viability, CellTiter-Glo luminescence, 16 h; series mostly up to 62.6 µM; activity change, negative = cytotoxicity: at the top concentration
Procedure, shortened: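 In GeneBLAzer FXR-UAS-bla HEK 293T cells stimulated with 50 uM chenodeoxycholic acid (final), compounds acted for 16 h at 37 C. Viability was assessed afterwards by CellTiter-Glo luminescence.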
% is scaled to controls: 0 for no effect and ±100 for the full control effect.

SMILES | outcome
CC(C)CC(=O)CC(C)CC(C)C (stereo not given) | inactive
O=C(O)CCCCCCCCC(=O)O | inactive
NC(=S)NNC(N)=S | inactive
c1ccc(Oc2ccccc2)cc1 | inactive
O=[N+]([O-])c1ccc2nc[nH]c2c1 | inactive
CC(C)c1cccc(C(C)C)c1 | inactive
O=C1c2ccccc2CCc2ccccc21 | inactive
CC(C)=CCl | inactive
C=CC[N+](C)(C)CC=C | inactive
COc1ccc([N+](=O)[O-])cc1N | inactive
O=C(O)c1ccc(C(=O)O)c(C(=O)O)c1 | inactive
NCCNCCN | inactive
COC(=O)CCCC(=O)OC | inactive
COC(=O)c1cccnc1 | inactive
CCOC(=O)n1ccn(C)c1=S | inactive
CC(CCl)OP(=O)(OC(C)CCl)OC(C)CCl (stereo not given) | inactive
CC(C)CCCCCCCOC(=O)CCCCC(=O)OCCCCCCCC(C)C | inactive
CC(=O)c1ccc(O)cc1 | inactive
C=C(C)CNCC | inactive
C=C(C)C(=O)OCC(C)C | inactive
CCNc1ccccc1 | inactive
O=C(O)c1cc2ccccc2cc1O | inactive
CCNc1cccc(C)c1 | inactive
COc1ccc(OC)cc1 | inactive
N#Cc1ccccc1 | inactive

biological target: Vitamin D3 receptor (Homo sapiens) (UniProt P11473); assay: qHTS assay to identify small molecule agonists of the vitamin D receptor (VDR) signaling pathway (AID 743222); conditions: HEK293T VDR-UAS-bla, beta-lactamase FRET ratio, 16 h; series mostly up to 63.5 µM; activation: at the top concentration
Sequence (P11473 whole entry, looked up): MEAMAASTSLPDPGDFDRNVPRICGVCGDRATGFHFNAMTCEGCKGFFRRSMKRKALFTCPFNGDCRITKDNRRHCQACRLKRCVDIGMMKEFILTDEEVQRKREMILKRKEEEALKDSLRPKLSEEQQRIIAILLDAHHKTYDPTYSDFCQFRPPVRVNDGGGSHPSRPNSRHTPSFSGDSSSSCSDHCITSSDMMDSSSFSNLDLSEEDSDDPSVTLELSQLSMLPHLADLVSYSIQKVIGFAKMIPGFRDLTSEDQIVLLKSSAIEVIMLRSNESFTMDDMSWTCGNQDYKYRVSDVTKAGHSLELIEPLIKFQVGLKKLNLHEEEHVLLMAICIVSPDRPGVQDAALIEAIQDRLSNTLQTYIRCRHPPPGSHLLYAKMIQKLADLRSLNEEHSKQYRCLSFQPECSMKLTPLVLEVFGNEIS
Procedure, shortened: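 VDR-bla cells plated 4 h at 37 C, then exposed to compounds for 16 h at 37 C. Beta-lactamase reporter activity measured by fluorescence after 2 h room-temperature loading with LiveBLAzer B/G FRET substrate.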

SMILES | outcome | activation
O=C(O)CCCCCCCCC(=O)O | inactive | –
CN(C)c1ccc(O)c2c1C[C@H]1C[C@H]3[C@H](N(C)C)C(=O)C(C(N)=O)=C(O)[C@@]3(O)C(=O)C1=C2O | inactive | –
c1ccc(Oc2ccccc2)cc1 | inactive | –
C[Si]1(C)O[Si](C)(C)O[Si](C)(C)O[Si](C)(C)O1 | inactive | –
CC(C)c1cccc(C(C)C)c1 | inactive | –
CC(C)=CCl | inactive | –
C=CC[N+](C)(C)CC=C | – | 5.54% [at 81.1 µM]
COc1ccc([N+](=O)[O-])cc1N | inactive | –
NCCCCCCN | inactive | –
NCCNCCN | inactive | –
CCCCCC(=O)O | inactive | –
CC(C)(C)c1cc(Cc2cc(C(C)(C)C)c(O)c(C(C)(C)C)c2)cc(C(C)(C)C)c1O | inactive | –
COC(=O)CCCC(=O)OC | inactive | –
CN(C)c1ccc(Cc2ccc(N(C)C)cc2)cc1 | inactive | –
CC(C)OP(=O)(CP(=O)(OC(C)C)OC(C)C)OC(C)C | inactive | –
COC(=O)c1cccnc1 | inactive | –
Cc1ccc(S(=O)(=O)N=C=O)cc1 | inactive | –
CC(CCl)OP(=O)(OC(C)CCl)OC(C)CCl (stereo not given) | inactive | –
CC(C)CCCCCCCOC(=O)CCCCC(=O)OCCCCCCCC(C)C | – | 0.263% [at 81.1 µM]
CC(=O)c1ccc(O)cc1 | – | 1.59%
C=C(C)CNCC | inactive | –
CCCCC(C=O)CC (stereo not given) | inactive | –
C=C(C)C(=O)OCC(C)C | inactive | –
CCNc1ccccc1 | inactive | –
O=C(O)/C=C/C(=O)O | inactive | –
CC(=O)OCc1ccco1 | – | -1.27%
O=C(O)c1cc2ccccc2cc1O | inactive | –
CCNc1cccc(C)c1 | inactive | –
COc1ccc(OC)cc1 | inactive | –
N#Cc1ccccc1 | inactive | –

biological target: Vitamin D3 receptor (Homo sapiens) (UniProt P11473); assay: qHTS assay to identify small molecule antagonists of the vitamin D receptor (VDR) signaling pathway (AID 743223; active = well fitted inhibition curve with a large enough effect in the signal ratio in the repeat runs, not every such curve was filed as active; the % refers to the signal ratio); conditions: VDR-UAS-bla HEK293T, beta-lactamase FRET ratio, 16 h; series mostly up to 61 µM; activity change, negative = inhibition: at the top concentration
Procedure, shortened: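 Agonist 1alpha,25-dihydroxyvitamin D3 (3 nM in well) was added with each compound to VDR-bla cells preincubated 4 h. Cells stood 16 h at 37C, then FRET substrate 2 h at room temperature; fluorescence intensity recorded.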

SMILES | activity change, negative = inhibition | outcome
O=C(O)CCCCCCCCC(=O)O | -2.86% [at 78.8 µM] | –
CN(C)c1ccc(O)c2c1C[C@H]1C[C@H]3[C@H](N(C)C)C(=O)C(C(N)=O)=C(O)[C@@]3(O)C(=O)C1=C2O | – | inactive
c1ccc(Oc2ccccc2)cc1 | – | inactive
C[Si]1(C)O[Si](C)(C)O[Si](C)(C)O[Si](C)(C)O1 | -5.19% [at 78.8 µM] | –
CC(C)c1cccc(C(C)C)c1 | – | inactive
